Compound activity: PubChem BioAssay, National Center for Advancing Translational Sciences (NCATS)
This is a sample that favours compounds with a hit; in the whole collection about 4.1% have one here.
Sm TGR inh – blocks Schistosoma mansoni thioredoxin glutathione reductase; Q962Y6; purified TGR, DTNB reduction, TNB absorbance 405 nm; Potency, µM (top dose mostly 114 µM), inactives show at the highest dose activity change, negative = inhibition, hits mostly inhibitors; 3% of 360,000 active; AID 485364; further: nearly all actives have a fitted effect of over 60% in size
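Kinetic colorimetric format: TGR-catalysed, NADPH-driven DTNB reduction monitored via TNB absorbance. Enzyme dispensed at 20 nM; compound exposure 15 min at room temperature before reaction start.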
AmpC inh detg – inhibitors of E. coli AmpC beta-lactamase with detergent; AID 485294; AmpC hydrolysis of nitrocefin, absorbance 480 nm, 0.01% Triton; 0.041% of 370,000 active; Potency, µM (titrated, usually from 114 µM), for inactives: at the highest dose activity change, negative = inhibition, actives largely listed as inhibitors; P00811;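 further: 0% = no-compound wells and -100% = no-enzyme wells; nearly all actives have a fitted effect of over 25% in size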
Target sequence (P00811 whole entry, looked up): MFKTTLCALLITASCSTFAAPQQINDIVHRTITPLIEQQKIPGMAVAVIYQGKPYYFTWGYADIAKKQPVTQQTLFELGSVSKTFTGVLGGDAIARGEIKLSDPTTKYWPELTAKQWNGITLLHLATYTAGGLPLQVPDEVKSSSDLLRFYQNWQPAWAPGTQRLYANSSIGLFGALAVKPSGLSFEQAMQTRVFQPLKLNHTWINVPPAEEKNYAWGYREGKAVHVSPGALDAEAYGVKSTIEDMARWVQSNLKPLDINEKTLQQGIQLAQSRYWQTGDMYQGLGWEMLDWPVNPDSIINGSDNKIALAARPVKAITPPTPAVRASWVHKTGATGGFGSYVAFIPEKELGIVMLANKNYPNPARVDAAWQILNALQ
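20 mM phosphate pH 7.0 + 0.01% (detergent screen) or 0.0001% Triton X-100; 5.3 nM AmpC reagent; cpd preinc 15 min RT; nitrocefin (800 uM stock) to start; A480 q20 s × 4 min; Activity was normalised to no-enzyme and no-compound control wells.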
AMA1-RON2 inh – inhibitors of Plasmodium falciparum AMA1-RON2 interaction. AlphaScreen AMA1-biotinylated RON2 peptide binding. Potency, µM (titrated, usually from 58.2 µM), for inactives: at the top dose activity change, negative = inhibition, actives largely listed as inhibitors. 0.2% of 360,000 active;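 further: 0% = vehicle wells and -100% = peptide control; nearly all actives have a fitted effect of over 45% in size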
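AMA1 (3D7) with his tag at 25 nM final met compounds first, then biotinylated RON2 peptide at 25 nM; detection used donor plus acceptor beads, 10 µg/mL apiece, read by AlphaScreen after 30 min at room temperature.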
FMDV antiviral – antivirals against foot and mouth disease virus | Potency, µM (highest dose often 57.9 µM), inactives show at the top dose activity change, negative = inhibition, usual class: inhibitors | FMDV antiviral cell-based qHTS | 1.2% of 410,000 active; calls by dose curve; tested in HEK293T cells; further: read-out not given here; nearly all actives have a fitted effect of over 45% in size
AmpC no deterg – inhibitors of E. coli AmpC beta-lactamase without detergent. AmpC nitrocefin hydrolysis, absorbance 480 nm, 0.0001% Triton. 0.52% of 330,000 active. Potency, µM (titrated, usually from 57.1 µM), for inactives: at the top dose activity change, negative = inhibition, actives largely listed as inhibitors. AID 485341;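 further: plate controls were no compound for no effect and no enzyme for full effect; nearly all actives have a fitted effect of over 20% in size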
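20 mM phosphate pH 7.0 + 0.01% (detergent screen) or 0.0001% Triton X-100; 5.3 nM AmpC reagent; cpd preinc 15 min RT; nitrocefin (800 uM stock) to start; A480 q20 s × 4 min; Activity was normalised to no-enzyme and no-compound control wells.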
* marks the source's active call; other numbers are inactive results. Unless noted, the call rests on the fitted dose curve; in most records, active means well fitted curve in the direction sought with a large enough effect; inconclusive means small, poorly fitted or top-dose-only effect, or another doubt; inactive means no such curve, though single readings can be large; an effect the other way counts as inactive or inconclusive. Unless noted, on the % scale 0 is the no-effect control and ±100 the full control effect; potency means the concentration at half of the fitted maximal effect.

CC(=O)c1sc(NC(=O)C2(F)C(F)(F)C(F)(F)C(F)(F)C(F)(F)C2(F)F)nc1C was read as Sm TGR inh 50.1µM*, AmpC inh detg -9.9%, AMA1-RON2 inh 4.3% and AmpC no deterg -0.7%.
For CCCCn1c(=N)c(S(=O)(=O)c2ccc(C)cc2)cc2c(=O)n3cc(C)ccc3nc21 the results were Sm TGR inh 7.3%, AmpC inh detg 3.9% and FMDV antiviral -5.5%.
Screening COC(=O)c1sc2nc(-c3ccco3)ccc2c1N returned Sm TGR inh 2.82µM*, AmpC inh detg inconclusive, AMA1-RON2 inh -12.6%, FMDV antiviral -26.6% and AmpC no deterg -32.4%.
Screening COc1cc(CNC(=O)CSCc2nc3cccnc3n2C2CCCCC2)cc(OC)c1OC returned Sm TGR inh 7.3%, AmpC inh detg 3.1% and FMDV antiviral -16.3%.
For Cc1ccc(NC(=S)N2CCN(Cc3ccc4c(c3)OCO4)CC2)c(C)c1 the results were AMA1-RON2 inh inconclusive and FMDV antiviral -26.4%.
`CCn1c(C)cc(=S)c2ccccc21` gave Sm TGR inh 3.98µM*, AmpC inh detg 2.2%, AMA1-RON2 inh 5.6%, FMDV antiviral -24.3% and AmpC no deterg -9.2%.
Screening Cc1ccc2c(c1)NC(=O)C(CC(=O)NCCCN1CCCC1=O)O2 (centres undefined) returned Sm TGR inh -20.7%, AmpC inh detg -0.1%, AMA1-RON2 inh -1.9%, FMDV antiviral -11.1% and AmpC no deterg -16.7%.
O=C1NC(=O)C(=Cc2cccs2)C(=O)N1 was read as AMA1-RON2 inh 0.3% and FMDV antiviral -22.4%.
For CCc1nn(CC(=O)NC2CC2)c(=O)c2cc3c(OC)cccc3n12 the results were Sm TGR inh 1.0%, AmpC inh detg -5.7% and FMDV antiviral 0.0%.
Nc1cc(-c2ccco2)no1 was read as Sm TGR inh 28.2µM*, AmpC inh detg -14.5%, AMA1-RON2 inh 10.5%, FMDV antiviral 9.6% and AmpC no deterg -25.8%.
For COc1ccc2cc(CN(Cc3ccco3)Cc3nnnn3C3CCCCC3)c(=O)[nH]c2c1 the results were Sm TGR inh -32.0%, AmpC inh detg -18.8%, AMA1-RON2 inh 1.4%, FMDV antiviral -14.5% and AmpC no deterg 78.9%.
`CC[n+]1ccc(/C=C2\Sc3ccccc3N2CCCS(=O)(=O)[O-])c2ccccc21` gave AmpC inh detg -0.1%, AMA1-RON2 inh 12.8%, FMDV antiviral 3.3% and AmpC no deterg -18.7%.
CCN1/C(=C/C(C)=C/c2sc3ccccc3[n+]2CC)Sc2ccccc21 was read as Sm TGR inh -24.3%, AmpC inh detg 1.2%, AMA1-RON2 inh 28.2µM*, FMDV antiviral 10µM* and AmpC no deterg 13.7%.
COc1cc2c(cc1OC)C(c1ccc(F)cc1)N(c1ccccc1)C(=O)C2 (centres undefined) was read as Sm TGR inh -2.7%, AmpC inh detg -9.1% and FMDV antiviral -9.3%.
Screening CN(Cc1ccccc1)C(=O)c1ncn(C)c1C(=O)N(C)Cc1ccccc1 returned Sm TGR inh 20µM*, AmpC inh detg 0.8%, AMA1-RON2 inh -7.5%, FMDV antiviral -6.3% and AmpC no deterg 2.2%.
For COc1ccc2cc(CN(C(=O)c3cc(C)nn3C)C3CC3)c(-c3ccc(Cl)cc3)nc2c1 the results were FMDV antiviral -18.9%.
`NC(=O)N/N=C/c1ccc([N+](=O)[O-])o1` gave Sm TGR inh inconclusive, AmpC inh detg -6.1%, AMA1-RON2 inh 8.8%, FMDV antiviral -14.3% and AmpC no deterg -5.0%.
For Cc1ccccc1NC(=O)c1c(C)[nH]c(=S)c(C#N)c1-c1ccco1 the results were Sm TGR inh -15.3%, AmpC inh detg -7.9%, AMA1-RON2 inh 60.4%, FMDV antiviral 0.4% and AmpC no deterg -30.3%.
